# Reference: PubChem BioAssay
# Where “and” joins values, the source holds several entries; their conditions need not be identical. Equal values may be shown once. Results filed as inconclusive are left out. Calls of active or inactive are those of the source.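 Rule for the calls, unless noted: active = normalized viability below 100% at a tested concentration; inactive = the rest.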
# What was measured:
# [1] = growth inhibition of DIPG glioma cells, dose response, cell-based, SU-DIPG-XVII, MIPE5.0, CellTiter-Glo, qHTS (AID 1347060; cut-off not given, nearly all actives have AC50 up to about 26 µM;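 for AC50: cells exposed to compound for 48 hours before viability readout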); conditions: SU-DIPG-XVII viability, CellTiter-Glo ATP luminescence
# [2] = growth inhibition of DIPG glioma cells, dose response, cell-based, SU-DIPG-XIII, MIPE4.0, CellTiter-Glo, qHTS (AID 1347061; cut-off not given, nearly all actives have AC50 up to about 37 µM;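 note: cells exposed to compound for 48 hours before readout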); conditions: SU-DIPG-XIII viability, CellTiter-Glo ATP luminescence
# [3] = growth inhibition of DIPG glioma cells, dose response, cell-based, JHH-DIPG-1, MIPE4.0, CellTiter-Glo, qHTS (AID 1347062; cut-off not given, nearly all actives have AC50 up to about 27 µM;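 for AC50: cells exposed to compound for two days before readout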); conditions: JHH-DIPG-1 viability, CellTiter-Glo ATP luminescence
# [4] = growth inhibition of DIPG glioma cells, dose response, cell-based, SU-DIPG-XIII, MIPE5.0, CellTiter-Glo, qHTS (AID 1347064; cut-off not given, nearly all actives have AC50 up to about 23 µM;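 for AC50: cells exposed to compound for 48 hours before the viability read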); conditions: SU-DIPG-XIII viability, CellTiter-Glo ATP luminescence
# [5] = SU-DIPG-VI glioma cell viability, MIPE4.0 library, CellTiter-Glo luminescence, qHTS (AID 1347066; cut-off not given, nearly all actives have AC50 up to about 30 µM;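 note: cells exposed to compound for 48 hours before readout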); conditions: CellTiter-Glo ATP luminescence
# [6] = JHH-DIPG-1 glioma cell viability, MIPE5.0 library, CellTiter-Glo luminescence, qHTS (AID 1347067; cut-off not given, nearly all actives have AC50 up to about 26 µM;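 note: cells exposed to compound for 48 hours before readout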); conditions: JHH-DIPG-1 glioma viability, CellTiter-Glo ATP luminescence
# [7] = sensitizers of A549 cells to miR-34 induction, primary screen, imaging, A549 dox-inducible miR-34, nuclei and caspase counts (AID 1347080;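 active = compounds whose cell count with miR-34 switched on is under 0.7 times the count with it off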); conditions: A549 miR-34 inducible, Hoechst nuclei count, 48 h
# [8] = modifiers of HSF1 nuclear foci, imaging, Selleck Cancer Library (AID 1347162; in the data active = plate-normalised HSF1 focus index below about 0.46); conditions: human cells, at 10 µM; SSMD: measured here: HSF1 foci SSMD mean; cell count: measured here: cell number; plate-normalised HSF1 focus index: stronger effect = lower value
# [9] = survival rescue of mitochondrial mutant cells in low glucose, primary screen, MELAS cybrids, Rieske KO mouse fibroblasts, CellTiter-Glo (AID 1508586;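 active = mean z-score across replicates of 1.96 or higher in either the MELAS or the Rieske mutant cell line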;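 note: z relative to plate mean and SD of compound and empty wells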)
# [10] = ovarian cancer cell viability with rucaparib, profiling panel, oncology-focused library, rucaparib conditional (AID 1508598); conditions: patient-derived ovarian cancer cells, CellTiter-Glo viability, 144 h, stronger effect = lower value
# [11] = viability loss in pontine glioma line – cell-based, SU-DIPG-XXV, MIPE5.0, CellTiter-Glo, qHTS, dose response (AID 1347065; cut-off not given, nearly all actives have AC50 up to about 26 µM;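 note: cells exposed to compound for 48 hours before ATP readout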); conditions: CellTiter-Glo ATP luminescence
# [12] = SU-DIPG-XXV glioma cell viability, MIPE5.0 library, qHTS (AID 1347068; cut-off not given, nearly all actives have IC50 up to about 30 µM)
# [13] = growth inhibition of DIPG glioma cells, dose response, cell-based, SU-DIPG-IV, MIPE4.0, CellTiter-Glo, qHTS (AID 1347063; cut-off not given, nearly all actives have AC50 up to about 30 µM;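 note: compound exposure lasted 48 hours before the viability readout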); conditions: SU-DIPG-IV viability, CellTiter-Glo ATP luminescence
# [14] = stronger effect = lower value, cell number ratio, induced over uninduced
# [15] = measured here: relative caspase fold change +Dox/-Dox
# [16] = measured here: total cells with miR-34 induction, stronger effect = lower value
# [17] = measured here: total cells without miR-34 induction
# [18] = MELAS cybrid survival, CellTiter-Glo 48 h, stronger effect = higher value
# [19] = Rieske KO mouse fibroblast survival, CellTiter-Glo 72 h
compound,measurement,setting,value
O=C(O)CCC1CCC(c2cc(F)ccc2F)(S(=O)(=O)c2ccc(Cl)cc2)CC1 (centres undefined),outcome,[1],inactive
same,AC50,[2],18.7 µM (active)
same,AC50,[3],16.6 µM (active)
same,outcome,[4],inactive
same,AC50,[5],6.62 µM (active)
same,outcome,[6],inactive
same,fold change,[7]; [14],0.867 (inactive)
same,fold change,[7]; [15],0.588
same,cell count,[7]; [16],8810
same,cell count,[7]; [17],10200
same,SSMD,[8],1.51
same,cell count,[8],7050
same,plate-normalised HSF1 focus index,[8],1.09 (inactive)
same,z-score,[9]; [18],-0.308 (inactive)
same,z-score,[9]; [19],0.781
same,viability,"[10]; at 0.000305 µM, OCI-C5x cells, with rucaparib 10 µM, 100% = cells with rucaparib alone",114% (inactive)
same,viability,"[10]; at 0.000305 µM, OCI-C5x cells, without rucaparib",121% (inactive)
same,viability,"[10]; at 0.000305 µM, OCI-P5x cells, with rucaparib 20 µM, 100% = cells with rucaparib alone",110% (inactive)
same,viability,"[10]; at 0.000305 µM, OCI-P5x cells, without rucaparib",108% (inactive)
same,viability,"[10]; at 0.00122 µM, OCI-C5x cells, with rucaparib 10 µM, 100% = cells with rucaparib alone",123% (inactive)
same,viability,"[10]; at 0.00122 µM, OCI-C5x cells, without rucaparib",121% (inactive)
same,viability,"[10]; at 0.00122 µM, OCI-P5x cells, with rucaparib 20 µM, 100% = cells with rucaparib alone",113% (inactive)
same,viability,"[10]; at 0.00122 µM, OCI-P5x cells, without rucaparib",102% (inactive)
same,viability,"[10]; at 0.00488 µM, OCI-C5x cells, with rucaparib 10 µM, 100% = cells with rucaparib alone",110% (inactive)
same,viability,"[10]; at 0.00488 µM, OCI-C5x cells, without rucaparib",120% (inactive)
same,viability,"[10]; at 0.00488 µM, OCI-P5x cells, with rucaparib 20 µM, 100% = cells with rucaparib alone",107% (inactive)
same,viability,"[10]; at 0.00488 µM, OCI-P5x cells, without rucaparib",105% (inactive)
same,viability,"[10]; at 0.0195 µM, OCI-C5x cells, with rucaparib 10 µM, 100% = cells with rucaparib alone",115% (inactive)
same,viability,"[10]; at 0.0195 µM, OCI-C5x cells, without rucaparib",104% (inactive)
same,viability,"[10]; at 0.0195 µM, OCI-P5x cells, with rucaparib 20 µM, 100% = cells with rucaparib alone",104% (inactive)
same,viability,"[10]; at 0.0195 µM, OCI-P5x cells, without rucaparib",104% (inactive)
same,viability,"[10]; at 0.0781 µM, OCI-C5x cells, with rucaparib 10 µM, 100% = cells with rucaparib alone",108% (inactive)
same,viability,"[10]; at 0.0781 µM, OCI-C5x cells, without rucaparib",112% (inactive)
same,viability,"[10]; at 0.0781 µM, OCI-P5x cells, with rucaparib 20 µM, 100% = cells with rucaparib alone",102% (inactive)
same,viability,"[10]; at 0.0781 µM, OCI-P5x cells, without rucaparib",93.6% (active)
same,viability,"[10]; at 0.313 µM, OCI-C5x cells, with rucaparib 10 µM, 100% = cells with rucaparib alone",113% (inactive)
same,viability,"[10]; at 0.313 µM, OCI-C5x cells, without rucaparib",113% (inactive)
same,viability,"[10]; at 0.313 µM, OCI-P5x cells, with rucaparib 20 µM, 100% = cells with rucaparib alone",99.9% (active)
same,viability,"[10]; at 0.313 µM, OCI-P5x cells, without rucaparib",89.3% (active)
same,viability,"[10]; at 1.25 µM, OCI-C5x cells, with rucaparib 10 µM, 100% = cells with rucaparib alone",113% (inactive)
same,viability,"[10]; at 1.25 µM, OCI-C5x cells, without rucaparib",109% (inactive)
same,viability,"[10]; at 1.25 µM, OCI-P5x cells, with rucaparib 20 µM, 100% = cells with rucaparib alone",94.5% (active)
same,viability,"[10]; at 1.25 µM, OCI-P5x cells, without rucaparib",87.7% (active)
same,viability,"[10]; at 5 µM, OCI-C5x cells, with rucaparib 10 µM, 100% = cells with rucaparib alone",114% (inactive)
same,viability,"[10]; at 5 µM, OCI-C5x cells, without rucaparib",107% (inactive)
same,viability,"[10]; at 5 µM, OCI-P5x cells, with rucaparib 20 µM, 100% = cells with rucaparib alone",84.8% (active)
same,viability,"[10]; at 5 µM, OCI-P5x cells, without rucaparib",76.9% (active)
COc1ccc(-n2c(C)c([N+](=O)[O-])c3ccc(O)cc32)cc1,outcome,[1],inactive
same,AC50,[2],4.69 µM (active)
same,outcome,[3],inactive
same,outcome,[11],inactive
same,outcome,[5],inactive
same,outcome,[6],inactive
same,outcome,[12],inactive
same,fold change,[7]; [14],0.881 (inactive)
same,fold change,[7]; [15],0.334
same,cell count,[7]; [16],6450
same,cell count,[7]; [17],7330
same,z-score,[9]; [18],0.252 (inactive)
same,z-score,[9]; [19],-3.43
Nc1ccc(C(=O)c2cc3c(ccc4ccccc43)[nH]2)cc1,AC50,[1],3.82 µM (active)
same,AC50,[2],23.5 µM (active)
same,AC50,[3],8.33 µM (active)
same,AC50,[11],2.15 µM (active)
same,AC50,[6],5.39 µM (active)
Cc1nc(NC(=O)N2CCC[C@H]2C(N)=O)sc1-c1ccnc(C(C)(C)C(F)(F)F)c1,AC50,[1],5.9 µM (active)
same,AC50,[2],1.87 µM (active)
same,AC50,[13],1.05 µM (active)
same,AC50,[4],4.68 µM (active)
same,AC50,[11],3.32 µM (active)
same,AC50,[5],1.66 µM (active)
CC[C@H](NC(=O)[C@H](C)NC)C(=O)N1C[C@@H](O)C[C@H]1Cc1c(-c2[nH]c3cc(F)ccc3c2C[C@@H]2C[C@H](O)CN2C(=O)[C@H](CC)NC(=O)[C@H](C)NC)[nH]c2cc(F)ccc12,outcome,[1],inactive
same,outcome,[2],inactive
same,AC50,[13],0.0662 µM (active)
same,outcome,[4],inactive
same,outcome,[11],inactive
same,outcome,[5],inactive
same,outcome,[6],inactive
same,outcome,[12],inactive
CC(C)C[C@H](CC(=O)O)C(=O)N[C@@H](Cc1c[nH]c2ccccc12)C(=O)N[C@@H](C)c1ccccc1,outcome,[1],inactive
same,outcome,[2],inactive
same,outcome,[3],inactive
same,AC50,[11],16.6 µM (active)
same,outcome,[6],inactive
same,outcome,[12],inactive
CN(C)c1ccc(C2Nc3ccc4ccccc4c3C3=C2C(=O)CC(C)(C)C3)cc1Br (centres undefined),outcome,[1],inactive
same,outcome,[2],inactive
same,outcome,[3],inactive
same,outcome,[5],inactive
same,outcome,[6],inactive
CN(C)C(=O)c1ccc(S(=O)(=O)c2ccc(NC(=O)[C@@](C)(O)C(F)(F)F)c(Cl)c2)cc1,outcome,[1],inactive
same,outcome,[2],inactive
same,outcome,[3],inactive
same,outcome,[6],inactive
CNC(=O)c1ccc2cc(C3(O)CCn4cncc43)ccc2c1 (centres undefined),outcome,[1],inactive
same,outcome,[2],inactive
same,outcome,[3],inactive
same,outcome,[4],inactive
same,outcome,[5],inactive
same,outcome,[6],inactive
same,outcome,[12],inactive
same,fold change,[7]; [14],0.927 (inactive)
same,fold change,[7]; [15],0.607
same,cell count,[7]; [16],8020
same,cell count,[7]; [17],8650
same,z-score,[9]; [18],0.566 (inactive)
same,z-score,[9]; [19],-0.147
Cc1ccc2c(c1)C(=O)[C@]1(O)CCN(c3ccccc3)C1=N2,AC50,[1],14.8 µM (active)
same,outcome,[2],inactive
same,outcome,[3],inactive
same,outcome,[5],inactive
same,outcome,[6],inactive
same,outcome,[12],inactive
same,fold change,[7]; [14],0.934 (inactive) and 0.847 (inactive)
same,fold change,[7]; [15],0.749 and 0.315
same,cell count,[7]; [16],6020 and 6690
same,cell count,[7]; [17],6450 and 7900
same,z-score,[9]; [18],-0.292 (inactive)
same,z-score,[9]; [19],-2.56
c1cc(-c2sc(-c3ccncc3)c(-c3ccncc3)c2-c2ccncc2)ccn1,outcome,[1],inactive
same,outcome,[2],inactive
same,outcome,[3],inactive
same,outcome,[11],inactive
same,outcome,[5],inactive
same,outcome,[6],inactive
same,outcome,[12],inactive
CCN(C(=O)c1c(O)c2c(Cl)cccc2n(C)c1=O)c1ccccc1,AC50,[1],8.33 µM (active)
same,outcome,[2],inactive
same,AC50,[3],14.8 µM (active)
same,outcome,[4],inactive
same,outcome,[5],inactive
same,fold change,[7]; [14],0.884 (inactive)
same,fold change,[7]; [15],0.907
same,cell count,[7]; [16],8690
same,cell count,[7]; [17],9820
same,z-score,[9]; [18],-0.321 (inactive)
same,z-score,[9]; [19],0.483
CCOC(=O)[C@@H](N)Cc1ccc(-c2cc(O[C@H](c3ccc(Cl)cc3-n3ccc(C)n3)C(F)(F)F)nc(N)n2)cc1,AC50,[1],11.8 µM (active)
same,outcome,[2],inactive
same,AC50,[13],26.4 µM (active)
same,AC50,[4],20.9 µM (active)
same,AC50,[11],13.2 µM (active)
same,AC50,[5],16.6 µM (active)
same,AC50,[6],13.2 µM (active)
